The structures appear in SMILES notation. The campaign covered roughly 48,000 compounds. About 13,000 (27%) showed an effect of 50% or more. Some of the results follow.

This assay has as its system Wolbachia pipientis. Description: Anti-Wolbachia Cell-Based Screen. The format is functional. More on the design: scale not given: in the data most compounds retested in dose-response had high values. To be noted: 5 µM.
For `CO[C@H]1CCN(C2CCOCC2)C[C@@H]1Cc1ccccc1.O=C(O)C(F)(F)F`, the “Percent Effect” value is on record as -3.139%.
For `O=C(Cc1cccc(F)c1F)NS(=O)(=O)c1ccc(Cl)cn1`, the “Percent Effect” value is 3.295%.
To `OC[C@H]1CN(Cc2c(Cl)cncc2Cl)C[C@H]1CN1CCCCCC1` belongs -60.78%.
Take `CCc1nnc(CNC(=O)c2cc3c(nc2OC)CCC3)s1`: the “Percent Effect” value came to 18.91%.
To `OCCCNc1cccc(COC2CCCCC2)c1` belongs 117.5%; to `CCS(=O)(=O)c1ccc(N2CCC(NC(=O)NC(C)CO)CC2)cc1` (stereo unspecified), 0.3155%.
To `Cc1ncccc1NC(=O)[C@@H]1CCO[C@@H]2CCN(c3ccncn3)C[C@H]21` belongs 113.9%; to `CC(C)c1noc(CCC(=O)Nc2cc(C(F)(F)F)c[nH]c2=O)n1`, -36.07%.
To `CCOc1cc(/C=C/c2ncc(C(=O)O)s2)ccc1O` belongs 7.127%; to `CCCOc1ccc(C(=O)N2CC[C@H]3CC[C@@H](C2)N3)cc1Cl`, -21.75%.
In the case of `CC(=O)N1CCO[C@@H]2CN(C(=O)NCc3cccnc3)CC[C@@H]2C1.O=C(O)C(F)(F)F`, the “Percent Effect” value is given as -5.554%.
To `Cc1cccc(CC(=O)Nc2cccnc2N2CCC(CO)CC2)c1` belongs -12.05%.
To `Cc1cc(C(=O)N2CCCCC2C)ccc1NCCCO` (stereo unspecified) belongs 3.863%.
In the case of `O=C(Nc1ncc[nH]1)c1cc(-c2cccnc2)n[nH]1`, the “Percent Effect” value stood at 118.3%.
For `Cn1ccnc1CCNC(=O)NCCC1CCCCO1` (stereo unspecified), the “Percent Effect” value was -7.857%.
In the case of `Cc1noc(C)c1C(=O)NCCN1CCN(S(C)(=O)=O)CC1`, the “Percent Effect” value is on record as 1.414%.
`Cc1cnc(N2CCC3(CC2)CC3CN(C)Cc2cccnc2)nc1.O=C(O)C(F)(F)F.O=C(O)C(F)(F)F` (stereo unspecified): the “Percent Effect” value is given as 2.289%.
The figure for `Cc1nc(NC2CCN(S(=O)(=O)c3ccccc3)CC2)[nH]c(=O)c1C` is 93.81%.
The figure for `CC(Cc1ccco1)NC(=O)CSc1nnc[nH]1` (stereo unspecified) is -0.3206%; for `CCOCc1cncc2c1CCN(S(=O)(=O)c1ccc(C)cc1)C2` it is 7.269%; for `CC(NC(=O)C1=NN(C)C(=O)CC1)c1ccc(Cl)cc1Cl` (stereo unspecified) it is -11.2%.
The figure for `CN(C)C(=O)CC1CC2(CCN(C(=O)N(C)C)CC2)Oc2ccccc21` (stereo unspecified) is -10.67%; for `CC1COCCN1C(=O)COc1ccc(Oc2ccccn2)cc1` (stereo unspecified) it is 102.9%.
For `Cc1ccc2c(n1)N(CCN(C)C)CCN(C(=O)c1ccsc1)C2`, the “Percent Effect” value came out at -6.316%.
In the case of `CC(=O)N1CCC2(CC1)C(=O)N(c1cccnc1)c1ccc(F)cc12`, the “Percent Effect” value was -4.26%.
The figure for `c1ccc(C(c2ccccc2)N2CCN(CCn3cncn3)CC2)cc1` is 0.8212%; for `CCC(CNC(=O)Nc1cnn(CC)c1)N1CCCC1` (stereo unspecified) it is -8.538%; for `COc1nc(C)c(C(=O)N2CCc3[nH]nc(Cc4ccccc4)c3C2)s1` it is 2.938%.
`c1ccc(OCCCN2CCOC(CNc3cccnn3)C2)cc1` (stereo unspecified): the “Percent Effect” value worked out at 96.43%.
The figure for `COc1cccn(CC(=O)N(C)CCCOc2c(C)cccc2C)c1=O` is -81.04%.
Consider `COCCN(C)C(=O)Nc1ccc(C(=O)NCCC(=O)OC)cc1`, for which the “Percent Effect” value was 9.449%.
On to `COc1ccccc1-n1cc(C(=O)NCCCn2ccnn2)cn1`, for which the “Percent Effect” value is 105.8%.
The figure for `Cc1ccc(S(=O)(=O)N2CC[C@@H]3C[C@H](NC(=O)c4[nH]ncc4Br)[C@@H]32)cc1` is 95.45%; for `O=C(c1cc(Cl)c2c(c1)OCCO2)N1CCCC(n2cncn2)C1` (stereo unspecified) it is -4.605%.
The figure for `COCc1ccccc1C(=O)NS(=O)(=O)CCCC#N` is -8.648%; for `COCC1CN(S(=O)(=O)c2ccc(C)cc2)Cc2c1cnn2C.O=C(O)C(F)(F)F` (stereo unspecified) it is 14.09%; for `COCc1cnc2n1CCN(Cc1cccnc1)C2C.O=C(O)C(F)(F)F.O=C(O)C(F)(F)F` (stereo unspecified) it is -12.59%.
As for `Cc1ccc(C(=O)N2C[C@@H]3CCN(c4cccnc4)C[C@@H]3C2)cn1.O=C(O)C(F)(F)F`, the “Percent Effect” value was found to be 4.1%.
To `CN(C)C(=O)CN1CCc2ncnc(C3CC3)c2CC1` belongs 106.4%; to `COC(=O)NCCC(=O)NC(c1ccc(Cl)cc1)C(F)(F)F` (stereo unspecified), -2.05%.
As for `O=C(NC1CC(=O)N(C2Cc3ccccc3C2)C1)c1ccoc1` (stereo unspecified), the “Percent Effect” value is -3.995%.
For `Cn1ccnc1C1CCCN(C(=O)c2ccncc2F)C1` (stereo unspecified), the “Percent Effect” value is 111.1%.
With `CCOc1c(Br)cc(/C=C/c2ncc(C(=O)O)s2)cc1OC`, the “Percent Effect” value stood at 109.6%.
As to `COCCN1C(=O)[C@H]2CC[C@@H]1CN(c1nccc(C)n1)C2`, the “Percent Effect” value is given as 1.615%.
For the molecule `CNC(=O)c1ccc(CNCc2ccc(SC)c(OC)c2)cc1`, the “Percent Effect” value is -3.705%.
To `CN(CCNS(C)(=O)=O)CC(c1cccs1)N1CCOCC1` (stereo unspecified) belongs -6.912%; to `Cc1cnn(CC2CCCCN2C(=O)Cc2c(C)noc2C)c1` (stereo unspecified), 117.3%.
`CC(NC(=O)Nc1cccnc1N1CCOCC1)c1ccncc1` (stereo unspecified): the “Percent Effect” value was -4.832%.
For the molecule `CN(CC(=O)N1CCC(Cc2cccc(C(N)=O)c2)C1)C1CCCC1` (stereo unspecified), the “Percent Effect” value amounted to -18.46%.
To `Cc1ccc(C2CCCN2Cc2nc3c(cnn3C)c(=O)[nH]2)cc1C` (stereo unspecified) belongs 2.271%; to `CN(C)Cc1ccnc(C2CN(Cc3c(F)cccc3F)CCO2)n1` (stereo unspecified), 127%; to `Cn1cc(CN2C[C@@H]3CCCO[C@@H]3[C@H](N3CCCC3=O)C2)cn1.O=C(O)C(F)(F)F`, -11.94%.
For the molecule `O=C(O)C(F)(F)F.O=C(c1ccco1)N1C[C@H]2CCCN(CC3CCOCC3)[C@H]2C1`, the “Percent Effect” value is reported as -19.49%.
The figure for `CC(C)N(C)Cc1cnc2n1CCN(CCc1ccccc1)C2.O=C(O)C(F)(F)F.O=C(O)C(F)(F)F` is 1.323%.
The figure for `CNC(=O)CN1CC[C@H]2CN(C(=O)c3cccc(C)c3)C[C@H]2C1.O=C(O)C(F)(F)F` is 104.9%; for `O=C(O)C(F)(F)F.O=C1CC[C@H]2[C@H](CCN2c2ncccn2)N1c1ccccc1` it is 99.41%.
Turning to `COCCN1CCc2cc(C(=O)N(C)C)c(NC(C)C)nc2CC1.O=C(O)C(F)(F)F.O=C(O)C(F)(F)F`, the “Percent Effect” value is given as 7.689%.
In the case of `COc1ccc(NC(=O)CCC2CCCN(Cc3ncon3)C2)cc1Cl` (stereo unspecified), the “Percent Effect” value is given as 9.109%.
The figure for `O=C(c1ncoc1C1CC1)N1CCN(CCOc2ccccc2)CC1` is 94.73%; for `CC(C)COC(C)C(=O)NCc1ccccc1Cn1ccnc1` (stereo unspecified) it is -1.115%.
As for `CSc1ccc(S(=O)(=O)N2CCCCC2CCNC(C)=O)cc1` (stereo unspecified), the “Percent Effect” value turned out to be -2.003%.
To `CC1c2ncc(CN3CCN(C)CC3)n2CCN1Cc1cnn(C)c1.O=C(O)C(F)(F)F.O=C(O)C(F)(F)F.O=C(O)C(F)(F)F` (stereo unspecified) belongs 96.74%; to `CS(=O)(=O)N1CCO[C@@H]2CN(Cc3ccc(F)cc3)CC[C@@H]2C1.O=C(O)C(F)(F)F`, -0.3298%.
To `COCCC1(C(=O)O)CCCN(CCOCc2ccccc2)C1` (stereo unspecified) belongs 2.553%; to `O=C(NCC1(O)COCCN(Cc2cccc(O)c2)C1)c1cnccn1` (stereo unspecified), 119.9%; to `CC(C)NC(=O)CCNC(=O)c1cc(F)ccc1NS(C)(=O)=O`, -9.152%.
Take `O=C(NC1CCC(C(=O)N2CCSCC2)CC1)N1CCC1` (stereo unspecified): the “Percent Effect” value is 3.195%.
To `N#CCCN(Cc1ccco1)C(=O)CCCc1ccccc1` belongs 9.287%; to `CCN1CCC(CC(=O)N2CCc3sc(C(=O)N(C)C)cc3C2)CC1`, -40.78%.
To `O=C(Nc1nccs1)NC1CCN(Cc2ccccc2)C1` (stereo unspecified) belongs -7.508%; to `COCC(=O)N1CCO[C@]2(CCC[C@H]2COC)C1`, 106.8%.
`CN(Cc1cccs1)C(=O)CS(=O)(=O)Cc1ccc(Cl)c(Cl)c1`: the “Percent Effect” value was determined as 0.1099%.
On to `Cc1nc(N2CCCC2)nc2c1CN(C(=O)N(C)C)CC2`, for which the “Percent Effect” value is given as 100.4%.
To `CCc1ccc2nc(C)cc(C(=O)NCc3csc(N(C)C)n3)c2c1` belongs -26.8%; to `CCOCc1nccc(-c2ccc(OCC)c(C(=O)O)c2)n1`, -8.809%.
With `COc1ccc(F)cc1C(C(=O)O)N1CCSCC1` (stereo unspecified), the “Percent Effect” value is -3.942%.
To `Cc1ccc(CN2CCC3(CC2)CC(c2cccnc2)CO3)s1.O=C(O)C(F)(F)F.O=C(O)C(F)(F)F` (stereo unspecified) belongs -3.874%.
To `CCN(Cc1cnn(C)c1)S(=O)(=O)c1ccc(NC(C)=O)cc1` belongs -1.303%; to `Cc1noc2ncnc(NC(CC(C)(C)C)c3cccnc3)c12` (stereo unspecified), -8.396%.
Consider `CCC(=O)N1CCCC1c1n[nH]cc1-c1ccccc1F` (stereo unspecified), for which the “Percent Effect” value is 184.8%.
The figure for `CNCc1cn(CC2CCN(Cc3cccs3)CC2)nn1` is 1.439%; for `CC(C)(C)n1ncc2c(=O)[nH]c(NC3CC=CC3)nc21` it is 3.92%.
On to `Cc1cc(C2CCC2)nc(N(C)CCc2ccccn2)n1`, for which the “Percent Effect” value was 10.11%.
The figure for `O=C1C(Nc2ccc3nccnc3n2)CCN1c1ccccc1` (stereo unspecified) is 8.259%.
In the case of `COc1cccc2c1OCC(C(=O)NCCc1nnc(C)s1)C2` (stereo unspecified), the “Percent Effect” value amounted to 6.125%.
Turning to `Cn1cc(C2CC(=O)NC23CCN(C(=O)Cc2ccccn2)CC3)cn1.O=C(O)C(F)(F)F` (stereo unspecified), the “Percent Effect” value stood at 105.4%.
The figure for `O=C(NC1CCN(C2CC2)CC1)NC1CCOc2ccc(Br)cc21` (stereo unspecified) is 24.64%; for `COCCN1CCN(CC(=O)NC2(C#N)CCCC2)CC1` it is 5.801%; for `CN(CCO)C[C@@H]1CN(Cc2ccccc2C#N)C[C@@H]1CO` it is 5.341%.
On to `COCCN1C[C@@H]2CN(c3cc(OC)ncn3)CCC[C@]2(C(=O)O)C1.O=C(O)C(F)(F)F`, for which the “Percent Effect” value amounted to -26.02%.
As for `CC(SCCS(C)(=O)=O)c1nc(Cc2ccccc2)no1` (stereo unspecified), the “Percent Effect” value worked out at -6.547%.
For the molecule `Cc1cc(-c2cnc(NC3CC3)nc2-c2ccoc2C)on1`, the “Percent Effect” value came to 65.28%.
To `O=C(NCC1CCOC1)c1csc(-c2ccccc2)n1` (stereo unspecified) belongs 102.2%.
With `Cc1cc(C)cc(OCCC(=O)NC2CC(=O)N(C)C2)c1` (stereo unspecified), the “Percent Effect” value is listed as -4.77%.
The figure for `CC(=O)Nc1ccc(S(=O)(=O)NC(=O)CCC2CCCO2)cc1` (stereo unspecified) is -4.56%; for `O=C(NCCC1=CCCCC1)c1cc(-c2ccc(O)cc2)n[nH]1` it is 12.27%; for `CC(NCCn1cccn1)c1cc(F)ccc1F` (stereo unspecified) it is 17.19%.
Consider `COCC(=O)N1CCC2(CC(=O)N(c3cccc(F)c3)C2)C1` (stereo unspecified), for which the “Percent Effect” value is -16.31%.
For `Cc1ccc(OCCN(C)Cc2nccn2C)c(C)c1`, the “Percent Effect” value is on record as 1.849%.
Consider `O=C(CN1CSCC1=O)NCC1CCN(c2ccccc2)C1` (stereo unspecified), for which the “Percent Effect” value is -5.821%.
The figure for `CCn1cc(NC(=O)NCCN2CCc3ccccc3C2)cn1` is 123.6%.
The figure for `Cc1ncc2c(n1)CN(Cc1nc(-c3cccs3)no1)CC2` is 104.1%; for `CCOc1ncccc1C(=O)N1CCCCC1c1nccs1` (stereo unspecified) it is 4.622%.
On to `CC(=O)N1N=C(c2ccccc2)OC1C(=O)N(C)Cc1ccccc1` (stereo unspecified), for which the “Percent Effect” value was 105.2%.
To `c1cc(CNc2ccc(-c3nc(C4CC4)no3)cn2)no1` belongs -4.81%; to `COc1c(CNC2(c3noc(C)n3)CCC2)c(C(C)C)nn1C.Cl`, -8.281%.

The record behind these values is ChEMBL document CHEMBL3988442, “University of Dundee, Small-Polar-MMV Screening Library” (2021).
